Data on 34 targets can be found in the supplement of paper PMC10849652.

About 7,900 targets were measured; listed, in parts, are those with a hit and a random draw of the rest. About 0.6% of all pairs of compound and target were hits. Unmarked numbers belong to inactive results.

Sequence of UniProt Q96EV2 (Q96EV2 whole entry, looked up): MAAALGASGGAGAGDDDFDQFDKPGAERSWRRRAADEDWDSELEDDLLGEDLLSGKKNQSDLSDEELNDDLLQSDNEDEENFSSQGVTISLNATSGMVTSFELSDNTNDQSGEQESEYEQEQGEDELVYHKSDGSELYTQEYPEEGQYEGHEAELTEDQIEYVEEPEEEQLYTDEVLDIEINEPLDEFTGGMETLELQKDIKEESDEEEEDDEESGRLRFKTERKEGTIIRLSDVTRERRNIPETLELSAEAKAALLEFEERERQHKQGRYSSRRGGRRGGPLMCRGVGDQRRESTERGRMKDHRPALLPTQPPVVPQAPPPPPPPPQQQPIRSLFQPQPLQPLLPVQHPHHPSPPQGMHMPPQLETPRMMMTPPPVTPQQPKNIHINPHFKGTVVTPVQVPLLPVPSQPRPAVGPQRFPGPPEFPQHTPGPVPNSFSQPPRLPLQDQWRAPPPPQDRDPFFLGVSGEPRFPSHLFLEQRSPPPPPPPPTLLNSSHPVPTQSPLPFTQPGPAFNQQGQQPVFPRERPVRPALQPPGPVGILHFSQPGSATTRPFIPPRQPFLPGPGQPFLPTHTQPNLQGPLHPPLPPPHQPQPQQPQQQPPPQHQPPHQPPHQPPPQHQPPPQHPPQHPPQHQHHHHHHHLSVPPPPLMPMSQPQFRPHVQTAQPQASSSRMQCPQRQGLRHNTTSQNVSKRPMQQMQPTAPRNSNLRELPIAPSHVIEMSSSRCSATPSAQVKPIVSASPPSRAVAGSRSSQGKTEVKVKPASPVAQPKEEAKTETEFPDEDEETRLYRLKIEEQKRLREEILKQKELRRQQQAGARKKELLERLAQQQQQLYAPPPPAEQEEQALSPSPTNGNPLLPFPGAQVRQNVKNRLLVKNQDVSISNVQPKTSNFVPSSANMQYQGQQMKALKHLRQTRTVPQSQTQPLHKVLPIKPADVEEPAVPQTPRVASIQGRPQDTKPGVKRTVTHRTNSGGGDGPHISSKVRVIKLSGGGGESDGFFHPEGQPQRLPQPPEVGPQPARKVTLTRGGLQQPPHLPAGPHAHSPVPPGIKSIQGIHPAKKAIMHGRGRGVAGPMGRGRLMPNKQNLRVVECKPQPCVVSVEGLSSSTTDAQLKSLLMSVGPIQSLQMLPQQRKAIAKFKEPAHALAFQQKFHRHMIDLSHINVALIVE
Sequence of UniProt Q6NUM9 (Q6NUM9 whole entry, looked up): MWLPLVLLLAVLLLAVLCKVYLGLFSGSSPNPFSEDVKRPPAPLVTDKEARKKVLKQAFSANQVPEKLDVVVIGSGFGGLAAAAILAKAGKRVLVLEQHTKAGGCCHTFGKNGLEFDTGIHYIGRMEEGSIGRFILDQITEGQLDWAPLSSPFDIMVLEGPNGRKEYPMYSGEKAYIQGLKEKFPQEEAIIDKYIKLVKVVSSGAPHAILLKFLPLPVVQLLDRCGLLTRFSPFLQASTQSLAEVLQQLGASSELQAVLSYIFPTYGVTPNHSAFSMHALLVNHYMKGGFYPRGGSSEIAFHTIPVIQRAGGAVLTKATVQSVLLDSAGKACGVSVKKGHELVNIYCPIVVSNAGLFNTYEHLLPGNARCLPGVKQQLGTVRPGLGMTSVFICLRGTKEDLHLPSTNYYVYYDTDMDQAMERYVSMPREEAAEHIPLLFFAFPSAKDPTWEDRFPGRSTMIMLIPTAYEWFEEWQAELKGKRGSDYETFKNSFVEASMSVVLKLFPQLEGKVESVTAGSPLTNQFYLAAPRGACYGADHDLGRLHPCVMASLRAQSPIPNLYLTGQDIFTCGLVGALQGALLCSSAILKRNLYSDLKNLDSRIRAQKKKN
Sequence of UniProt Q04864 (Q04864 whole entry, looked up): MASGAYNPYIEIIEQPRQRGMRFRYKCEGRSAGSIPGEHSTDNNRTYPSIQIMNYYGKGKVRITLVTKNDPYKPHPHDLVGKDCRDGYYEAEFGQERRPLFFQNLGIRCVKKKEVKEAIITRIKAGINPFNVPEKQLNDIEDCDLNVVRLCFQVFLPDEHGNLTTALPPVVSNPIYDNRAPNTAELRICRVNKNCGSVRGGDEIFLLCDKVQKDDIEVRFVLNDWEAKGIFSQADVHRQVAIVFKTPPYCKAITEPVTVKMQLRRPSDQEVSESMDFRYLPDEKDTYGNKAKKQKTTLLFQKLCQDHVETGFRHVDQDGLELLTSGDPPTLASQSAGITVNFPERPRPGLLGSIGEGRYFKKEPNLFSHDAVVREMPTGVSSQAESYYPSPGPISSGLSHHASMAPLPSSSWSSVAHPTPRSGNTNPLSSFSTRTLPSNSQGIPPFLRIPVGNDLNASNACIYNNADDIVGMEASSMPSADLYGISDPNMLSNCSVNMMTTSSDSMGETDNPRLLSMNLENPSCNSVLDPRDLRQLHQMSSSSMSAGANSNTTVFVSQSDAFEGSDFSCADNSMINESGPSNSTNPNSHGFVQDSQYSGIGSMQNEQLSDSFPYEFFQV
Sequence of UniProt O43665 (O43665 whole entry, looked up): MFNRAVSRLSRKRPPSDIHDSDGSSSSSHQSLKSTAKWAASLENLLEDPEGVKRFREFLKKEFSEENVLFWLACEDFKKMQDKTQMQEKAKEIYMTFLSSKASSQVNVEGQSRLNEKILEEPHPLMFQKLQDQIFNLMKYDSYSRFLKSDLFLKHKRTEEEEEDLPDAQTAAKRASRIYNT
Sequence of UniProt Q01974 (Q01974 whole entry, looked up): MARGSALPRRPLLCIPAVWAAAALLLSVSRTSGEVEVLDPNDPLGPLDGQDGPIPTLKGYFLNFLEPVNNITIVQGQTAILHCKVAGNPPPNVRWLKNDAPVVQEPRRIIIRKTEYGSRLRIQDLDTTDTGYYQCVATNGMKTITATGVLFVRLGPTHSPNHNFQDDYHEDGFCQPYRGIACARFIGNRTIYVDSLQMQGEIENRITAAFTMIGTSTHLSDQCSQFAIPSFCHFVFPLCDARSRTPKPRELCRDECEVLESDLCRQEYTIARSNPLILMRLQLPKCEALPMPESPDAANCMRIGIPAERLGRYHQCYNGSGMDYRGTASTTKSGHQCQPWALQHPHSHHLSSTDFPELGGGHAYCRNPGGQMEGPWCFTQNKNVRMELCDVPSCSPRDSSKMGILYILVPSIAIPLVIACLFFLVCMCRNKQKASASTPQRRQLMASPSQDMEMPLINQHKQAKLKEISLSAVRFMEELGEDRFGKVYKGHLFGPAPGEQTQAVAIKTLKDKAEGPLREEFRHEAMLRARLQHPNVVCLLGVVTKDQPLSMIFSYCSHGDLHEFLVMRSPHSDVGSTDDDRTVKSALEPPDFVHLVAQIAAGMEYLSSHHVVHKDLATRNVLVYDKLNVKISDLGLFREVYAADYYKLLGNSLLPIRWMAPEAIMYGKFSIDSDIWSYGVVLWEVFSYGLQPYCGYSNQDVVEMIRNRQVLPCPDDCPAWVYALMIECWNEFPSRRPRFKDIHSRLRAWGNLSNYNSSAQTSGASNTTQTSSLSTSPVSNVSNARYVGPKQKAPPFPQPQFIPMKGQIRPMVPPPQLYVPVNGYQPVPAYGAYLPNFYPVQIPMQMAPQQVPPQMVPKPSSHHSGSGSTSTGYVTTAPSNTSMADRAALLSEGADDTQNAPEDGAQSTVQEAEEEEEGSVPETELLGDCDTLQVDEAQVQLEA
Sequence of UniProt Q8IZE3 (Q8IZE3 whole entry, looked up): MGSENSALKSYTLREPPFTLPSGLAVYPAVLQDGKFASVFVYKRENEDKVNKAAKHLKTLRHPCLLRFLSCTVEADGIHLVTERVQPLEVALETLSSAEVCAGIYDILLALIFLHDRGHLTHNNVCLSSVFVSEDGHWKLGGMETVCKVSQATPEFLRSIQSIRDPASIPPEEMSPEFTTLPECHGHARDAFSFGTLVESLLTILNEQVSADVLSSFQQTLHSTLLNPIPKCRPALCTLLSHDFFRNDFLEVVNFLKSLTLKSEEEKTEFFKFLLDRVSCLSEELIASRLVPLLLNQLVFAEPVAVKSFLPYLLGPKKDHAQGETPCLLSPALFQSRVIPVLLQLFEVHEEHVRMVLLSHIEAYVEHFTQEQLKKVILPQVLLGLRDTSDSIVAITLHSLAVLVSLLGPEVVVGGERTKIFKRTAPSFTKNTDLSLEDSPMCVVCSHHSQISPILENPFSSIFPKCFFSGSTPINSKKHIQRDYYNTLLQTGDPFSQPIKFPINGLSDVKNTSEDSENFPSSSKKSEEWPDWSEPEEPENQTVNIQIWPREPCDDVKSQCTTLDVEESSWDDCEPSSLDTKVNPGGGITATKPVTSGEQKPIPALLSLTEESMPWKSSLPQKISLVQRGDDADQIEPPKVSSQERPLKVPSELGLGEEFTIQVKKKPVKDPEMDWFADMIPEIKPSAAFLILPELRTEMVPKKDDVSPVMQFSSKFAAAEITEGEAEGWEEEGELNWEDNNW
Sequence of UniProt Q13546 (Q13546 whole entry, looked up): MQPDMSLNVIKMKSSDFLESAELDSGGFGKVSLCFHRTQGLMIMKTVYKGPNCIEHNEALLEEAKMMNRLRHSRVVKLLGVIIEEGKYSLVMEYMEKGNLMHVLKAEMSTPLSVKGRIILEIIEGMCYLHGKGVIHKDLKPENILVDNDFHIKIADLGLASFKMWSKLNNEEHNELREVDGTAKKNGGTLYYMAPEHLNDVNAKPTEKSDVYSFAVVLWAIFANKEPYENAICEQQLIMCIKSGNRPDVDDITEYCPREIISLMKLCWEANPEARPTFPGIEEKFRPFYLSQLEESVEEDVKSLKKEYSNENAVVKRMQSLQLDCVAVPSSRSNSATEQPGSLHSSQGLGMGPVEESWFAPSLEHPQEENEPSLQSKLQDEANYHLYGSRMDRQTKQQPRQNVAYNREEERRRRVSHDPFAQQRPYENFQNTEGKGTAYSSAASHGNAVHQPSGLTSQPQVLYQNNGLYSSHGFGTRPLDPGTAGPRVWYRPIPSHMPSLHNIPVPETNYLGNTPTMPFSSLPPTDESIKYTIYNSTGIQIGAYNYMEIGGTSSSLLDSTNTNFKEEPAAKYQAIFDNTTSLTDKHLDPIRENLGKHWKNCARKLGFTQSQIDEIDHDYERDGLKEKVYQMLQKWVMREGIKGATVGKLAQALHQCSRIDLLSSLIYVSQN

Compound in one assay: C1=CC=C2C(=C1)C3=NNC4=CC=CC(=C43)C2=O
Kind of assay: log2 fold change, soluble protein after heating vs DMSO (PISA); higher = thermal stabilisation; K562 cells, 10 uM, 30 min; active = over 0.2 and 3.5 SD of the protein, either way, in both replicates (recomputed). In outline: (§1)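 Values are thermal stability changes relative to control samples and are taken from duplicates. They are stated as log2 fold changes. Before quantification by TMTpro 16plex LC-MS/MS with equalised channel sums, K562 cells at 2×10^6 cells/mL were treated with 10 μM compound for 30 min, heated in aliquots for 3 min across 48°C-58°C, pooled, extracted in PBS with 0.5% NP-40 at 4°C, and centrifuged at 21,000xg for 90 min to give the soluble supernatant.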
On to RPS3 (UniProt P23396), for which the log2 fold change was -0.03.

Consider SDHC (UniProt Q99643), for which the log2 fold change was 0.102.

For the target REL (UniProt Q04864), the log2 fold change is -0.013.

In the case of SERINC1 (UniProt Q9NRX5), the log2 fold change is 0.149.

As for RPS9 (UniProt P46781), the log2 fold change is 0.002.

As to RPS27A (UniProt P62979), the log2 fold change is -0.062.

For RPS18 (UniProt P62269), the log2 fold change is 0.

RBM33 (UniProt Q96EV2): the log2 fold change was -0.114.

For SEC23IP (UniProt Q9Y6Y8), the log2 fold change is -0.027.

For RRAGB (UniProt Q5VZM2), the log2 fold change is 0.082.

RPS16 (UniProt P62249): the log2 fold change is 0.002.

On to RPS4X (UniProt P62701), for which the log2 fold change was 0.043.

With RABGGTA (UniProt Q92696), the log2 fold change was 0.043.

Consider RSL1D1 (UniProt O76021), for which the log2 fold change is -0.086.

Consider ROR2 (UniProt Q01974), for which the log2 fold change was -0.024.

In the case of SEC16A isoform 5 (UniProt O15027), the log2 fold change was 0.069.

For the target RETSAT (UniProt Q6NUM9), the log2 fold change was 0.144.

RAB5C isoform 2 (UniProt P51148): the log2 fold change is 0.015.

With RSF1 (UniProt Q96T23), the log2 fold change was -0.057.

With SCAMP2 (UniProt H3BUB6), the log2 fold change was -0.143.

Take RSRC2 (UniProt Q7L4I2): the log2 fold change was -0.032.

On to RAB5IF isoform 5 (UniProt Q9BUV8), for which the log2 fold change is 0.036.

RGS10 (UniProt O43665): the log2 fold change is -0.015.

Regarding ROCK1 (UniProt Q13464), the log2 fold change is -0.018.

In the case of SCYL3 isoform 2 (UniProt Q8IZE3), the log2 fold change is 0.014.

With SCAF11 (UniProt Q99590), the log2 fold change is -0.068.

For the target RCC1 isoform 2 (UniProt P18754), the log2 fold change is 0.018.

Regarding RPS6KA2 isoform 2 (UniProt Q15349), the log2 fold change is -0.473 (active).

Turning to RNASET2 (UniProt O00584), the log2 fold change was -0.027.

As for RBM48 isoform 2 (UniProt Q5RL73), the log2 fold change was 0.042.

As for RPS3A (UniProt P61247), the log2 fold change was 0.

As for RRP9 (UniProt O43818), the log2 fold change is -0.085.

For the target SASH1 (UniProt O94885), the log2 fold change was 0.107.

As to RIPK1 (UniProt Q13546), the log2 fold change was 0.219.

Compound in another assay: C1CCN(C1)C(=O)NC2=CC=CC(=C2)NC3=NC=C(C(=N3)NCCC4=CN=CN4)Br
The description is as above. The method, boiled down: as §1
Take RPS3 (UniProt P23396): the log2 fold change is 0.093.

Consider SDHC (UniProt Q99643), for which the log2 fold change was 0.008.

Consider REL (UniProt Q04864), for which the log2 fold change is -0.082.

Consider SERINC1 (UniProt Q9NRX5), for which the log2 fold change was 0.115.

Take RPS9 (UniProt P46781): the log2 fold change is 0.102.

Regarding RPS27A (UniProt P62979), the log2 fold change is 0.111.

Turning to RPS18 (UniProt P62269), the log2 fold change was 0.097.

Take RBM33 (UniProt Q96EV2): the log2 fold change is 0.034.

In the case of SEC23IP (UniProt Q9Y6Y8), the log2 fold change is -0.008.

Take RRAGB (UniProt Q5VZM2): the log2 fold change is -0.048.

On to RPS16 (UniProt P62249), for which the log2 fold change was 0.025.

For RPS4X (UniProt P62701), the log2 fold change is 0.076.

Turning to RABGGTA (UniProt Q92696), the log2 fold change was 0.005.

For RSL1D1 (UniProt O76021), the log2 fold change was 0.016.

With ROR2 (UniProt Q01974), the log2 fold change is -0.041.

Turning to SEC16A isoform 5 (UniProt O15027), the log2 fold change was 0.06.

Consider RETSAT (UniProt Q6NUM9), for which the log2 fold change is -0.126.

Consider RAB5C isoform 2 (UniProt P51148), for which the log2 fold change is -0.003.

With RSF1 (UniProt Q96T23), the log2 fold change was 0.01.

Turning to SCAMP2 (UniProt H3BUB6), the log2 fold change is 0.218.

Consider RSRC2 (UniProt Q7L4I2), for which the log2 fold change was 0.

Take RAB5IF isoform 5 (UniProt Q9BUV8): the log2 fold change is 0.027.

Turning to RGS10 (UniProt O43665), the log2 fold change was -0.069.

Turning to ROCK1 (UniProt Q13464), the log2 fold change is 0.032.

Turning to SCYL3 isoform 2 (UniProt Q8IZE3), the log2 fold change is 0.093.

For the target SCAF11 (UniProt Q99590), the log2 fold change is 0.125.

As for RCC1 isoform 2 (UniProt P18754), the log2 fold change is -0.09.

For RPS6KA2 isoform 2 (UniProt Q15349), the log2 fold change is -0.058.

RNASET2 (UniProt O00584): the log2 fold change was 0.034.

Consider RBM48 isoform 2 (UniProt Q5RL73), for which the log2 fold change was 0.118.

For RPS3A (UniProt P61247), the log2 fold change is 0.088.

RRP9 (UniProt O43818): the log2 fold change is -0.081.

For SASH1 (UniProt O94885), the log2 fold change is -0.041.

For RIPK1 (UniProt Q13546), the log2 fold change is 0.002.

Compound in another assay: C1CN(CCC1(CC2=CC=C(C=C2)Cl)N)C3=NC=NC4=C3C=CN4
The description is as above. In outline:
as §1
For the target RPS3 (UniProt P23396), the log2 fold change is -0.156.

In the case of SDHC (UniProt Q99643), the log2 fold change was 0.02.

Regarding REL (UniProt Q04864), the log2 fold change was 0.01.

SERINC1 (UniProt Q9NRX5): the log2 fold change is -0.031.

For RPS9 (UniProt P46781), the log2 fold change is -0.172.

With RPS27A (UniProt P62979), the log2 fold change was -0.098.

For RPS18 (UniProt P62269), the log2 fold change was -0.144.

Take RBM33 (UniProt Q96EV2): the log2 fold change was 0.038.

SEC23IP (UniProt Q9Y6Y8): the log2 fold change is -0.061.

With RRAGB (UniProt Q5VZM2), the log2 fold change is 0.037.

As for RPS16 (UniProt P62249), the log2 fold change is -0.2.

As to RPS4X (UniProt P62701), the log2 fold change was -0.221.

As to RABGGTA (UniProt Q92696), the log2 fold change was 0.122.

On to RSL1D1 (UniProt O76021), for which the log2 fold change is -0.193.

ROR2 (UniProt Q01974): the log2 fold change is -0.001.

Take SEC16A isoform 5 (UniProt O15027): the log2 fold change was 0.017.

As for RETSAT (UniProt Q6NUM9), the log2 fold change is 0.194.

Take RAB5C isoform 2 (UniProt P51148): the log2 fold change is 0.043.

As for RSF1 (UniProt Q96T23), the log2 fold change is 0.006.

For SCAMP2 (UniProt H3BUB6), the log2 fold change is -0.003.

With RSRC2 (UniProt Q7L4I2), the log2 fold change is 0.012.

As for RAB5IF isoform 5 (UniProt Q9BUV8), the log2 fold change is 0.267.

As for RGS10 (UniProt O43665), the log2 fold change was 0.036.

On to ROCK1 (UniProt Q13464), for which the log2 fold change is 0.205.

Consider SCYL3 isoform 2 (UniProt Q8IZE3), for which the log2 fold change is 0.123.

On to SCAF11 (UniProt Q99590), for which the log2 fold change was -0.035.

With RCC1 isoform 2 (UniProt P18754), the log2 fold change is 0.011.

On to RPS6KA2 isoform 2 (UniProt Q15349), for which the log2 fold change is -0.004.

For RNASET2 (UniProt O00584), the log2 fold change was 0.052.

On to RBM48 isoform 2 (UniProt Q5RL73), for which the log2 fold change was -0.115.

For the target RPS3A (UniProt P61247), the log2 fold change is -0.162.

Consider RRP9 (UniProt O43818), for which the log2 fold change is -0.016.

On to SASH1 (UniProt O94885), for which the log2 fold change was -0.079.

Turning to RIPK1 (UniProt Q13546), the log2 fold change is -0.015.
